Screening data deposited in PubChem BioAssay by Broad Institute.
Wnt act – Wnt/beta-catenin pathway activators, primary screen, cell-based, plate reader, single point; Wnt/beta-catenin reporter cell assay, activator; activation, % at 9.35 µM; actives 1.2% (n = 300,000); in the data active = activation above about 30%, passing the limit was not always enough; inconclusive = no clear call, values can overlap the other calls;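 also: 0% = neutral control wells and 100% = positive control wells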
esBAF inh – Bmi1 luciferase reporter increase in mESCs, primary screen, esBAF inhibitor project, mouse ES cells, Bmi1 luciferase knock-in, single point; actives 2% (n = 350,000); 24 h; 100% = twice the neutral-well signal; reporter increase, % at 12.5 µM; in the data active = activation above about 40%; inconclusive = no clear call, values can overlap the other calls;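 also: 0% = median of the plate's neutral control wells and 100% = double that signal; a rise in the Bmi1 reporter signal indicates esBAF inhibition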
miR122 inh – miR-122 Renilla sensor signal increase in Huh7, primary screen, miR-122 inhibitor project, cell-based, single point, plate reader; Huh7 miR-122 Renilla luciferase sensor, 48 h; neutral wells = 0, positive control = 100; actives 0.3% (n = 340,000); activation (reporter increase), % at 12.5 µM;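 active = mean replicate activation score at least 90 and every replicate individually at or above 90; inconclusive = only one of the two criteria met; inactive = neither criterion met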;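 also: higher luciferase means less miR-122 activity so hits act as miR-122 inhibitors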
MITF TRPM1 HTS – activators of MITF-driven TRPM1 promoter reporter, primary screen, cell-based, SK-MEL-5, luciferase, single point. SK-MEL-5 TRPM1-promoter luciferase, 24 h; % of positive control, neutral wells = 0. activation, % at 12.5 µM. actives 0.75% (n = 300,000). AID 588334, 2011;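 active = mean activation of at least 80% with every replicate also reaching 80%; inconclusive = mean reaches 80% but some replicate falls short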;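 also: 0% = neutral control wells and 100% = parthenolide positive control wells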
Env fusion inh – inhibitors of HIV-1 Env-driven cell-cell fusion, primary screen, HeLa-JRFL effector, CEM21 target cells, luciferase. AID 651610, 2012. inhibition, % at 12.3 µM. actives 1.1% (n = 360,000);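 active = mean replicate inhibition score of at least 50 and every replicate individually at or above 50; inconclusive = only one of the two criteria met; inactive = mean below 50 and not all replicates reaching 50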;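 also: 0% = plate neutral controls and 100% = maraviroc near 300 nM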
Active calls of the source: *; i = inactive; ? = inconclusive; . = no result shown; [ ] = remark or other dose. Compounds with a hit are over-represented: about 3.4% of the library has one in this group of screens.

SMILES	Wnt act	esBAF inh	miR122 inh	MITF TRPM1 HTS	Env fusion inh
COc1cc(OC)cc(C(=O)N[C@H](C(=O)NCCc2c[nH]c3ccccc23)C(C)C)c1	0.2	-7.7	7.4	-12.9	77.8*
CN(C)C(=O)[C@@H]1[C@@H](CO)[C@@H]2Cn3c(ccc(/C=C/c4ccccc4)c3=O)[C@@H]2N1C(=O)c1cnccn1	.	-5.4	1.3[16.7 µM]	.	.
COc1ccc(-c2nnc(Nc3nc4c(OC)cccc4s3)o2)c(OC)c1	15.7	23.2	3.7	-16.7	39.0
COc1ccc(NC(=O)N[C@@H]2CC[C@@H](CCNC(=O)CCN3CCCCC3)O[C@H]2CO)cc1	.	-2.4	24.0[16.7 µM]	.	3.2[16.7 µM]
O=C(Nc1cccc(Cl)c1)Nc1nnc(-c2ccncc2)s1	-19.5	.	.	5.2	56.6*
O=C(CSc1ccccc1)N1CCN(c2ccccn2)CC1	.	19.4	0.7	23.5	-29.2
O=C(Nc1ccc(NC(=O)c2ccccc2Br)cc1)c1ccccc1	3.5	42.2*	-3.8	27.3	7.4
C(=N\Nc1nc2ccccc2[nH]1)/c1ccccn1	20.8	.	.	-81.9	20.2
Cc1cc(NC(=O)CSc2nc3c(cc2C#N)CCC3)no1	33.9*	25.8	-3.3	66.5	-93.6
COc1cccc(-n2c(-c3ccccc3)c[nH]c2=S)c1	-3.5	-5.2	-0.3	-7.1	-9.6
COc1ccccc1NC(=S)NC1CCCCC1	-2.1	2.7	9.2	-7.4	3.3
O=C(Nc1ccc(S(=O)(=O)NC2CCCCC2)cc1)c1ccc(Br)o1	0.3	9.1	128.3*	9.9	.
O=C(NCC[C@@H]1CC[C@@H](NC(=O)C2CCCC2)[C@@H](CO)O1)c1cnccn1	.	-4.4	-5.2[16.7 µM]	.	18.5[16.7 µM]
CCCC(=O)Nc1ccc2c(c1)OC[C@H](C)N(CC1CCCC1)C[C@H](C)[C@@H](OC)CN(C)C2=O	.	1.4	12.0[16.7 µM]	.	34.1[16.7 µM]
O=C(Nc1ccc(C(F)(F)F)cc1)c1ccc2ncsc2c1	11.9	58.5*	8.8	.	-36.9
COc1ccc2c(C)nc(Nc3nc(C)c(C)c(=O)[nH]3)nc2c1	.	175.8*	4.7	.	65.6*
Brc1ccc2ncnc(NCc3ccco3)c2c1	2.1	-17.9	8.4	4.4	66.8*
Cc1cc(C(=O)COC(=O)c2ccc(F)cc2F)c(C)n1C1CC1	11.1	40.0	.	117.6*	-41.9
CCCC(=O)c1ccc(N2CCN(S(=O)(=O)c3ccccc3)CC2)c(F)c1	.	7.6	-7.0	9.0	.
O=C(Nc1ccc(Cl)c(Cl)c1)C1=Cc2ccccc2OC1	2.7	56.5*	22.5	75.4	.
C/C=C/c1ccc2c(c1)O[C@@H](CN(C)C(=O)CC)[C@H](C)CN([C@@H](C)CO)S2(=O)=O	.	-0.6	4.5[16.7 µM]	.	-1.7[16.7 µM]
CC1CN(C2=NC(=O)/C(=C3/C(=O)N(Cc4ccc(F)cc4)c4ccccc43)S2)CC(C)O1 (configuration not stated)	-2.1	.	.	.	4.1
Cc1ccc(S(=O)(=O)N2[C@H](C(C)C)[C@H]3[C@H]4C(=O)N(c5ccccc5)C(=O)[C@H]4CC(=O)[C@H]3[C@@H]2c2ccccc2)cc1	-1.2	-6.6	6.0	.	59.2*
O=C(O)/C=C/C(=O)Nc1ccc2c(c1)C(=O)c1ccccc1C2=O	50.4*	.	.	18.2	-17.7
COc1ccc(C(=O)NN/C(=N/S(=O)(=O)c2ccc(C)cc2)c2ccccc2)cc1	42.8*	.	.	129.3*	-79.0
SMILES	Wnt act	esBAF inh	miR122 inh	MITF TRPM1 HTS	Env fusion inh
O=C(OCc1ccc(Cl)c(Cl)c1)c1cccnc1Cl	1.1	6.8	-4.2	12.6	-7.7
CCOC(=O)C1(NC(=O)C2(NC(=O)CN3C(=O)c4ccccc4C3=O)CCCC2)CCCC1	47.3*	-2.7	-1.9	-2.1	11.8
CC(C)C(=O)Nc1sc2c(c1C#N)CCCCC2	13.5	50.4*	28.4	.	-64.9
CCCNC(=O)N[C@@H]1CC[C@@H](CCn2cc(C3CCCC3)nn2)O[C@H]1CO	.	-2.3	.	.	11.8[16.7 µM]
CCC(=O)N[C@@H]1CC[C@H](CCNS(=O)(=O)c2ccc(Cl)cc2)O[C@@H]1CO	.	5.4	.	.	4.1[16.7 µM]
N#C/C(=C\c1ccco1)C(=O)NCC1CCCO1 (configuration not stated)	0.7	.	-3.9	-12.4	-25.7
COc1ccccc1OCC(=O)Nc1ccc(Cl)cc1	19.1	17.8	5.4	51.6	-144.2
CNC(=O)C[C@H]1CC[C@@H]2[C@@H](COc3ccc(NC(=O)NCc4ccccc4)cc3C(=O)N2C)O1	.	0.3	8.3[16.7 µM]	.	-10.1[16.7 µM]
CO[C@H]1CN(C)C(=O)c2ccc(NC(=O)c3cnccn3)cc2OC[C@@H](C)N(C)C[C@H]1C	.	-4.0	4.1[16.7 µM]	.	-6.1[16.7 µM]
COc1ccc(OCC(=O)NCCc2c[nH]c3ccccc23)cc1	-0.3	.	.	4.6	-8.5
CCC(C)NC(=O)c1ccc2c(Cl)c3c(nc2c1)CCC3 (configuration not stated)	42.3*	53.3*	-2.4	56.4	-121.0
CO[C@H]1CN(C)C(=O)c2cc(NC(C)=O)ccc2OC[C@H](C)N(S(=O)(=O)c2cn(C)cn2)C[C@H]1C	.	-0.8	.	.	47.2[16.7 µM]
Cc1csc(NC(=O)c2ccc3nc[nH]c3c2)n1	36.3*	-11.4	-5.7	19.0	-12.4
O=C(Oc1ccccc1)N1CCCCC1	2.1	-6.2	.	.	1.1
O=C(Nc1ccc(F)cc1)c1c(Cl)nc2ccccn12	5.4	50.3*	-1.8	27.6	-21.6
O=C(/C=C/c1ccc(-c2ccccc2[N+](=O)[O-])o1)c1ccco1	171.6*	.	.	-7.5	-2.3
OCC[C@@H]1C[C@@H](O)[C@H](O)[C@]2(OCc3ccccc32)O1	-1.1	5.4	-3.8	-1.2	68.8*
CCOc1ccc(-c2nnc(N)s2)cc1	.	60.4*	-5.8	56.6	.
